Experimental data as given in ChEMBL document CHEMBL2218924, “A broad activity screen in support of a chemogenomic map for kinase signalling research and drug discovery” (Biochem J, 2013).

target: Ribosomal protein S6 kinase alpha-1 (Homo sapiens) (UniProt Q15418); conditions: at 1 µM
Sequence (Q15418 whole entry): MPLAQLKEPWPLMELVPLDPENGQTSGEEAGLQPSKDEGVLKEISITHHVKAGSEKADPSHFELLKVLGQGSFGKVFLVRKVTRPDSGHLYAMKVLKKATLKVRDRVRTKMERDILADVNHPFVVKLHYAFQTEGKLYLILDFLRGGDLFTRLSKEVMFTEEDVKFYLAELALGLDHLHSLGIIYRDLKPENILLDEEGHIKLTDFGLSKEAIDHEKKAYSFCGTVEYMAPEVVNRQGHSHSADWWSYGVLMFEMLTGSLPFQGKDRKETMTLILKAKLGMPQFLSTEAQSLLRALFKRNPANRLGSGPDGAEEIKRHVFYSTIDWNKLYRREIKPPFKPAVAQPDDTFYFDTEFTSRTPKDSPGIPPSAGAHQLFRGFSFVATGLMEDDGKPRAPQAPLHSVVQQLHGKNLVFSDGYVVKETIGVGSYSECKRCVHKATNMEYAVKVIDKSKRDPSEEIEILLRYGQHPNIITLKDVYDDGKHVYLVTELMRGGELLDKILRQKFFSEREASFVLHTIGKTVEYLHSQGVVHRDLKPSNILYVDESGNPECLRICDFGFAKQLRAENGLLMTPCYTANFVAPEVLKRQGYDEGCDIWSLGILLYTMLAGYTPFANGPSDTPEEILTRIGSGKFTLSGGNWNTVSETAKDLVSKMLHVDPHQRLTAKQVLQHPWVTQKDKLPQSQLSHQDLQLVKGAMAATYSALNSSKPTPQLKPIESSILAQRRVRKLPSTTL

Row | SMILES | residual activity [%]
1 | CC(C)[C@H](CO)Nc1nc(Nc2cc(N)cc(Cl)c2)c2ncn(C(C)C)c2n1 | 32
2 | Fc1ccc(-c2nc3n(c2-c2ccncc2)CCS3)cc1 | 73
3 | O=c1cc(N2CCOCC2)oc2c(-c3ccccc3)cccc12 | 138
4 | O=C1C(Cl)=C(N2C(=O)CCC2=O)C(=O)c2ccccc21 | 120
5 | NCCNc1ncc(C(N)=O)c(Nc2cccc(C(F)(F)F)c2)n1 | 116
6 | COc1cc2nccc(Oc3ccc(NC(=S)NC(=O)c4ccccc4C)cc3)c2cc1OC | 96
7 | O=C1Cc2c([nH]c3ccc(Br)cc23)-c2ccccc2N1 | 78
8 | O=C(c1ccccc1)c1ccc(N2CCOCC2)cc1O | 96
9 | O=S(=O)(c1cccc2cnccc12)N1CCCNCC1 | 84
10 | O=C(O)/C=C/c1cc(Br)c(Br)c(Br)c1Br | 110
11 | CC(C)(C)c1nc2c3ccc(F)cc3c3c(=O)[nH]ccc3c2[nH]1 | 65

target: Ribosomal protein S6 kinase alpha-1 (Homo sapiens) (UniProt Q15418); conditions: at 10 µM

Row | SMILES | residual activity [%]
12 | N#Cc1c(NC(=O)c2cccc3ccccc23)sc2c1CCCC2 | 94
13 | CC(C)[C@H](CO)Nc1nc(Nc2cc(N)cc(Cl)c2)c2ncn(C(C)C)c2n1 | 6
14 | Fc1ccc(-c2nc3n(c2-c2ccncc2)CCS3)cc1 | 81
15 | O=C1C(Cl)=C(N2C(=O)CCC2=O)C(=O)c2ccccc21 | 131
16 | NCCNc1ncc(C(N)=O)c(Nc2cccc(C(F)(F)F)c2)n1 | 59
17 | N#C/C(=C\c1ccc(O)c(O)c1)C(=O)NCc1ccccc1 | 102
18 | COc1cc2nccc(Oc3ccc(NC(=S)NC(=O)c4ccccc4C)cc3)c2cc1OC | 81
19 | Nc1ncnc2c1cnn2-c1ccccc1 | 88
20 | O=C1Cc2c([nH]c3ccc(Br)cc23)-c2ccccc2N1 | 77
21 | O=C(c1ccccc1)c1ccc(N2CCOCC2)cc1O | 85
22 | NC(=O)c1cccc(-c2cc(Nc3ccc(OC(F)(F)F)cc3)ncn2)c1 | 94
23 | O=S(=O)(c1cccc2cnccc12)N1CCCNCC1 | 47
24 | O=C(O)/C=C/c1cc(Br)c(Br)c(Br)c1Br | 89
25 | CC(C)(C)c1nc2c3ccc(F)cc3c3c(=O)[nH]ccc3c2[nH]1 | 55

target: Ribosomal protein S6 kinase alpha-3 (Homo sapiens) (UniProt P51812); conditions: at 1 µM
Sequence (P51812 whole entry): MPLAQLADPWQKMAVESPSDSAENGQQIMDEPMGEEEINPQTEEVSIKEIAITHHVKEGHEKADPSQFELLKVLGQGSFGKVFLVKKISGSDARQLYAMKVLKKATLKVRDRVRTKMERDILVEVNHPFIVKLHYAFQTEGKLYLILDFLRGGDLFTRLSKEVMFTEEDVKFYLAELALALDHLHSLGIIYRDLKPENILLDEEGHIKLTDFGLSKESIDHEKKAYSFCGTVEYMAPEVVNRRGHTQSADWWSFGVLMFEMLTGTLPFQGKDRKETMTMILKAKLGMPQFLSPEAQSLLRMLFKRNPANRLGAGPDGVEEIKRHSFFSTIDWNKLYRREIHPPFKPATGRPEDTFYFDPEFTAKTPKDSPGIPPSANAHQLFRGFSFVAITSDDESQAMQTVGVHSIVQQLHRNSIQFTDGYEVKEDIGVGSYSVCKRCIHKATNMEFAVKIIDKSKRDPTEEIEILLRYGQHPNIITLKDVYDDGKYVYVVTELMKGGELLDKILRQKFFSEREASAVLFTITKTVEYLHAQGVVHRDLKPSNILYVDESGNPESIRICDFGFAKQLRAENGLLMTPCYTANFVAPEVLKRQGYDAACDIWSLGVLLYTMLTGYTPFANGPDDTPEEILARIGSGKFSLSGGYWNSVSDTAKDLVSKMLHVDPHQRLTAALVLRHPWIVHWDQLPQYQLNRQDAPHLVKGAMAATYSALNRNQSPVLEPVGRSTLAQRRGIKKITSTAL

Row | SMILES | residual activity [%]
26 | N#Cc1c(NC(=O)c2cccc3ccccc23)sc2c1CCCC2 | 49
27 | Fc1ccc(-c2nc3n(c2-c2ccncc2)CCS3)cc1 | 64
28 | CCCCc1c(-c2ccc(O)cc2)[nH]c2nccnc12 | 42
29 | O=c1cc(N2CCOCC2)oc2c(-c3ccccc3)cccc12 | 69
30 | O=C(Nc1nc2ccccc2n1CCN1CCOCC1)c1cccc([N+](=O)[O-])c1 | 104
31 | O=C1Nc2ccccc2/C1=C\c1c(Cl)[nH]c2ccccc12 | 60
32 | O=C1C(Cl)=C(N2C(=O)CCC2=O)C(=O)c2ccccc21 | 73
33 | CCOC(=O)c1c(C)[nH]c(/C=C2\C(=O)Nc3ccccc32)c1C | 88
34 | N#C/C(=C\c1ccc(O)c(O)c1)C(=O)NCc1ccccc1 | 67
35 | COc1cc2nccc(Oc3ccc(NC(=S)NC(=O)c4ccccc4C)cc3)c2cc1OC | 70
36 | Cn1sc(=O)n(Cc2ccccc2)c1=O | 49
37 | O=C(c1ccccc1)c1ccc(N2CCOCC2)cc1O | 45
38 | COc1ccc(-c2cnc3c(-c4ccsc4)cnn3c2)cc1 | 67
39 | NC(=O)c1cccc(-c2cc(Nc3ccc(OC(F)(F)F)cc3)ncn2)c1 | 57
40 | COc1cc2ncnc(Nc3cccc(Cl)c3)c2cc1OC | 102
41 | NC(=O)c1ccc(-c2nc(-c3ccc4c(c3)OCCO4)c(-c3ccccn3)[nH]2)cc1 | 56
42 | O=C(O)/C=C/c1cc(Br)c(Br)c(Br)c1Br | 59
43 | Nc1nccc(-c2c(-c3ccc(F)cc3)ncn2C2CCNCC2)n1 | 54
44 | CC(C)N(CCC(=O)c1ccc2ccccc2c1)Cc1ccccc1 | 54
45 | O=C1Cc2c([nH]c3ccc([N+](=O)[O-])cc23)-c2ccccc2N1 | 56
